According to PubChem BioAssay AID743088 (The Scripps Research Institute Molecular Screening Center, 2013):
The source made the active and inactive calls.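 Rule for the calls: active = binding inhibited by at least 50%, or stimulated by at least 50%, shown as inhibition of -50% or lower; inactive = the rest.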

System: Potassium Channel KATP
Assay: radioligand displacement at 30 receptors – biochemical, Panlabs HitProfilingScreen, selectivity assay for AVPR1a antagonist project, profiling panel (AID 743088)
Conditions: 30 targets, at 10 µM, hits give high values

Q: Which inhibition of binding does the source give for `O=C(C1CCN(c2ccc(Cl)cn2)CC1)N(CC1CC1)c1ccc(Cl)cc1` here?
A: 19% (inactive)
